Screening data deposited in PubChem BioAssay by National Center for Advancing Translational Sciences (NCATS).
Most compounds without a hit are left out; they make up all but 9.3% or so of the library.
ELG1 genotoxic: induces genotoxicity in HEK293T cells with luciferase-tagged ELG1. Potency, µM (series often up to 46 µM), without a hit: at the top dose activity change, positive = activation, hits mostly activators. HEK293T ELG1-luciferase reporter, luminescence, 16 h. 330,000 compounds, 1.3% hits; further: % of control where 0% means no effect; nearly all actives have a fitted effect of over 60% in size
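Quantitative HTS format in 1536-well plates. HEK293T ELG1-luciferase reporter cells receive test compound and are incubated 16 hr at 37 °C, 5% CO2; ONE-Glo added, 30 min room temperature, then luminescence read.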
FLuc counter: counter-screen for miR-21 project: firefly luciferase inhibitors or activators | P08659 | purified FLuc, Km substrates, luminescence inhibition | Potency, µM (titrated, usually from 57.5 µM), inactives show top-dose activity change, negative = inhibition, hits mostly inhibitors | 360,000 compounds, 6.9% hits | AID 588342;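 further: plate controls were vehicle for no effect and reference inhibitor for full effect; nearly all actives have a fitted effect of over 55% in size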
Target sequence (P08659 whole entry, looked up): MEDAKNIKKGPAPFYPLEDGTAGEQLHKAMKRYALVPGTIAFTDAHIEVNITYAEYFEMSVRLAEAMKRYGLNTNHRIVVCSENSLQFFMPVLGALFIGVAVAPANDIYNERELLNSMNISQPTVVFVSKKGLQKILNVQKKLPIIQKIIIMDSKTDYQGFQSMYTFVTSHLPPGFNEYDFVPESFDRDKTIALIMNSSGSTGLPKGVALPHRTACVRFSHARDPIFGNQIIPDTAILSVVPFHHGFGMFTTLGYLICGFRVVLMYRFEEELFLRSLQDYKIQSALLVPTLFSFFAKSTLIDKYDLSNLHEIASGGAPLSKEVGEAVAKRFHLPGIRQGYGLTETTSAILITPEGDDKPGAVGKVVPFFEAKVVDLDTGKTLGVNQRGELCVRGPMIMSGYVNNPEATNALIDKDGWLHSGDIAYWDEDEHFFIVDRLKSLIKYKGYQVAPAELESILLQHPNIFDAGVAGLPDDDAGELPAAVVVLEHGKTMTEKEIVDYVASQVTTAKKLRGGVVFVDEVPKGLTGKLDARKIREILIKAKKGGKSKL
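Purified P. pyralis luciferase, 10 nM final, with Km-level 10 uM D-luciferin and 10 uM ATP in 50 mM Tris acetate pH 7.5, 10 mM Mg acetate, 0.01% Tween-20, 0.05% BSA; 6-point qHTS titration about 60 µM downward; luminescence read.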
ELG1 repair inh: ELG1-dependent DNA repair inhibition; 330,000 compounds, 2.3% hits; HEK293T ELG1-luciferase reporter, luminescence, 16 h; DNA damage induced by 5-fluorouridine; Potency, µM (highest dose often 46.1 µM), without a hit: at the highest dose activity change, negative = inhibition, actives largely listed as inhibitors; further: on the % scale 0 is the no-effect control and ±100 the full control effect; nearly all actives have a fitted effect of over 55% in size
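Luminescence from the luciferase reporter, measured 30 min after ONE-Glo reagent at room temperature, was the read-out. Beforehand, 2,000 cells per well were exposed for 16 hr at 37 °C to 5-fluorouridine together with compound or vehicle.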
SMN2 splice enh: increases expression of the SMN2 splice variant. HEK293 SMN2-luciferase splicing reporter, luminescence, 30-36 h. AID 1458. 210,000 compounds, 2.8% hits. Potency, µM (top dose mostly 46.1 µM), inactives show top-dose activity change, positive = activation, most hits filed as activators; further: % of control where 0% means no effect; nearly all actives have a fitted effect of over 55% in size
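HEK293 cells carry an SMN2 minigene-luciferase reporter in which exon 7 inclusion puts luciferase in frame. Cells were seeded at 2000 cells/well, attached for 10-12 hours, then exposed to compounds for 30-36 hours at 37C before ONE-Glo luminescence.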
Rab9 promoter act: Rab9 promoter activation. 320,000 compounds, 2.8% hits. Potency, µM (doses to about 9.22 µM), for the others: at the top dose activation, negative = inhibition, most hits filed as activators. Huh7 Rab9 promoter-luciferase reporter, luminescence, 24 h. AID 485297; further: % of control where 0% means no effect; nearly all actives have a fitted effect of over 60% in size
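Luminescence from Amplite-detected luciferase (10 minutes, ambient) reports Rab9 promoter activation. Before that, stable Rab9-luciferase Huh7 cells (1500/well, reduced-serum OP-MEM I plus 10% FBS) were exposed to compound for 24 hours at 37C.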
NPC1 prom act: activates the NPC1 promoter. 320,000 compounds, 2.4% hits. AID 485313. Huh7 NPC1 promoter luciferase reporter, 24 h. Potency, µM (top dose mostly 9.22 µM), for the others: at the top dose activation, hits mostly activators; further: % of control where 0% means no effect; nearly all actives have a fitted effect of over 60% in size
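Huh7 reporter cells (NPC1 promoter driving luciferase) are dosed with compound for 24 h at 37 °C, 5% CO2; luciferase detection reagent is then added and luminescence measured after 10 min at ambient temperature.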
* hit, by the source's call. The call rests on the fitted dose curve; in most records, active means well fitted curve in the direction sought with a large enough effect; inconclusive means small, poorly fitted or top-dose-only effect, or another doubt; inactive means no such curve, though single readings can be large; an effect the other way counts as inactive or inconclusive. Potency means the concentration at half of the fitted maximal effect.

Results for COc1cccc(NC(=O)CSC2=Nc3ccccc3C3=NC(CC(=O)NCc4ccc5c(c4)OCO5)C(=O)N23)c1 (configuration not stated) ?
FLuc counter: -2%

How did O=C(OCC(=O)N1CCc2ccccc21)c1ccccc1 do in these assays?
ELG1 genotoxic: inconclusive; FLuc counter: 9.5µM*; ELG1 repair inh: inconclusive; SMN2 splice enh: 2%; Rab9 promoter act: 6%; NPC1 prom act: -1%

What do the screens show for `Cc1ccc2c(c1)N(CC(=O)OC(CC(C)C)C(=O)NC1CCCC1)C(=O)CO2` (configuration not stated)?
ELG1 genotoxic: -11%; FLuc counter: -3%; ELG1 repair inh: 21µM*; SMN2 splice enh: -15%; Rab9 promoter act: 4%; NPC1 prom act: 12%

How did Cc1c(CC(=O)O)c(=O)oc2cc(OCc3ccc(F)cc3Cl)ccc12 do in these assays?
ELG1 genotoxic: 6%; FLuc counter: 17µM*; ELG1 repair inh: 21%; Rab9 promoter act: 3%; NPC1 prom act: -1%

Results for c1ccc(-c2cc(-c3nc4ccccc4[nH]3)c3ccccc3n2)cc1 ?
ELG1 genotoxic: -17%; FLuc counter: inconclusive; ELG1 repair inh: 21µM*; SMN2 splice enh: -100%; Rab9 promoter act: -1%; NPC1 prom act: 1%

What do the screens show for `N#Cc1c(C(F)(F)F)cc(=O)n2c1[nH]c1ccccc12`?
ELG1 genotoxic: -6%; FLuc counter: 27µM*; ELG1 repair inh: -20%; Rab9 promoter act: 2%; NPC1 prom act: 0%

Results for O=C(NNC(=O)c1ccc(Br)cc1)c1ccncc1 ?
ELG1 genotoxic: 4%; FLuc counter: inconclusive; ELG1 repair inh: inconclusive; Rab9 promoter act: 1%; NPC1 prom act: 1%

Results for Cc1nc(N2CCN(C)CC2)c2c(C)c(C(=O)Nc3ccc(C)c(F)c3)sc2n1 ?
ELG1 genotoxic: inconclusive; FLuc counter: 13%; ELG1 repair inh: -14%; SMN2 splice enh: -13%; Rab9 promoter act: -1%; NPC1 prom act: -9%

What do the screens show for `COc1cccc(NC(=O)COc2ccccc2)c1`?
ELG1 genotoxic: inconclusive; FLuc counter: inconclusive; ELG1 repair inh: inconclusive; Rab9 promoter act: 19%; NPC1 prom act: inconclusive

What do the screens show for `Cc1ccc(C2=Nc3cccnc3C(c3ccccc3)=NN2)cc1`?
ELG1 genotoxic: inconclusive; FLuc counter: 11µM*; ELG1 repair inh: inconclusive; SMN2 splice enh: 13µM*; Rab9 promoter act: 3.2µM*; NPC1 prom act: 3.5µM*

What do the screens show for `CCN(C[C@H]1N[C@@](Cc2ccccc2)(C(=O)OC)[C@H]2C(=O)N(C)C(=O)[C@@H]12)C(=O)Nc1ccc(Cl)cc1`?
ELG1 genotoxic: -1%; ELG1 repair inh: -7%

What do the screens show for `COCCCNc1oc(-c2ccc(COc3ccccc3C)o2)nc1C#N`?
FLuc counter: -13%

Results for O=C(CSc1nnc(Cc2ccccc2)o1)Nc1cccc(F)c1 ?
ELG1 genotoxic: 6%; FLuc counter: 2%; ELG1 repair inh: 13%; Rab9 promoter act: -3%; NPC1 prom act: 1%

What do the screens show for `CC1(C)Cc2c(sc3c2c(=N)n(Cc2ccco2)c(=O)n3CC(=O)Nc2ccccc2)CO1`?
ELG1 genotoxic: 2%; FLuc counter: -6%; ELG1 repair inh: 9.2µM*; SMN2 splice enh: inconclusive; Rab9 promoter act: -1%; NPC1 prom act: 5%

What do the screens show for `CSc1ncccc1C(=O)NC(C)CCc1ccccc1` (configuration not stated)?
ELG1 genotoxic: -1%; FLuc counter: 0%; ELG1 repair inh: -18%; Rab9 promoter act: 2%; NPC1 prom act: -4%

Results for CC(C)c1ccc(/C=C/C(=O)O)cc1 ?
ELG1 genotoxic: 1%; FLuc counter: 19µM*; ELG1 repair inh: 21%; Rab9 promoter act: -6%; NPC1 prom act: 0%
